Shown are actives, neighbours in structure and some others; about 7.5% of the full set was active somewhere.
SMN2 splice enh: enhancers of SMN2 splice variant expression | HEK293 SMN2-luciferase splicing reporter, luminescence, 30-36 h | Potency, µM (titrated, usually from 46.1 µM), inactives show at the top dose activity change, positive = activation, most hits filed as activators | actives 2.8% (n = 210,000); also: % of control where 0% means no effect; nearly all actives have a fitted effect of over 55% in size
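HEK293 cells carry an SMN2 […]–luciferase reporter in which exon 7 inclusion puts luciferase in frame. Cells were plated 10-12 h before compound addition, then incubated 30-36 h at 37C. ONE-Glo luminescence was read; sodium butyrate at 4.5 mM final served as control.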
Rab9 prom act: activates the Rab9 promoter. Huh7 Rab9 promoter-luciferase reporter, luminescence, 24 h. Potency, µM (top dose mostly 9.22 µM), for the others: at the highest dose activation, negative = inhibition, actives largely listed as activators. actives 2.8% (n = 320,000). AID 485297; also: % of control where 0% means no effect; nearly all actives have a fitted effect of over 60% in size
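Luciferase signal after 10 min detection reagent at ambient indicates Rab9 promoter upregulation; stably transfected Huh7 cells were treated 24 h with compound in DMSO at 37 °C, 5% CO2.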
NPC1 prom act: activates the NPC1 promoter | Huh7 NPC1 promoter luciferase reporter, 24 h | Potency, µM (doses to about 9.22 µM), for inactives: at the highest dose activation, actives largely listed as activators | actives 2.4% (n = 320,000) | AID 485313; also: % of control where 0% means no effect; nearly all actives have a fitted effect of over 60% in size
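Luminescence from an NPC1 promoter-driven luciferase reporter in stably transfected Huh7 cells was measured after 24 h compound treatment at 37 °C, followed by 10 min ambient incubation with luciferase detection reagent.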
Luc counter: Kinase-Glo luciferase inhibition (counter-screen); Q27757; Kinase-Glo luciferase, ATP luminescence, 8 min; Potency, µM (highest dose often 38.3 µM), for the others: top-dose activity change, negative = inhibition, actives largely listed as inhibitors; actives 0.28% (n = 200,000); AID 1379; also: % is scaled to controls: 0 for no effect and ±100 for the full control effect; nearly all actives have a fitted effect of over 60% in size
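Light output from Kinase-Glo luciferase with luciferin and 10 uM ATP in 50 mM imidazole pH 7.2, KCl, MgCl2, Tween 20, BSA; compound pin-delivered, 8-min ambient incubation, then luminescence read.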
FLuc modulator: counter-screen for miR-21 project: firefly luciferase inhibitors or activators. P08659. purified FLuc, Km substrates, luminescence inhibition. Potency, µM (doses to about 57.5 µM), inactives show top-dose activity change, negative = inhibition, hits mostly inhibitors. actives 6.9% (n = 360,000);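 also: plate controls were vehicle for no effect and reference inhibitor for full effect; nearly all actives have a fitted effect of over 55% in size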
Target sequence (P08659 whole entry, looked up): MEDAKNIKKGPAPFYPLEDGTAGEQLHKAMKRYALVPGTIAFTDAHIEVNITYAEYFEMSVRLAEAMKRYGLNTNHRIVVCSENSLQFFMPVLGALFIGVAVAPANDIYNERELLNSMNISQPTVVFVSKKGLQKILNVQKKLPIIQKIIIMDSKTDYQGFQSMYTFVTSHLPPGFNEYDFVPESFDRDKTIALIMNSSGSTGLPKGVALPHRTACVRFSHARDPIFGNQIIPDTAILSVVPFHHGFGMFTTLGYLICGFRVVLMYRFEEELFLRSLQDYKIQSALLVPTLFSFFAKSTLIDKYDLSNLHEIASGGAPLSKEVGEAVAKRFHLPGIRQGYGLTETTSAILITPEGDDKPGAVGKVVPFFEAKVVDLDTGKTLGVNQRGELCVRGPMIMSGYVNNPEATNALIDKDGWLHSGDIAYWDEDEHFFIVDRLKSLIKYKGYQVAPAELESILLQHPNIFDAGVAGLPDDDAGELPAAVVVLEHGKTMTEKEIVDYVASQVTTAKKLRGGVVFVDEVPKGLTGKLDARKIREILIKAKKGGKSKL
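Purified P. pyralis luciferase (10nM final) with 10uM D-luciferin and 10uM ATP (Km levels) in 50mM Tris acetate pH 7.5, 10mM Mg acetate, 0.01% Tween-20, 0.05% BSA; qHTS 6-point titration, ~60 µM downward; luminescence read.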
ELG1 genotoxic: induces genotoxicity in HEK293T cells with luciferase-tagged ELG1; HEK293T ELG1-luciferase reporter, luminescence, 16 h; Potency, µM (doses to about 46 µM), for inactives: at the top dose activity change, positive = activation, hits mostly activators; actives 1.3% (n = 330,000); AID 504466; also: % of control where 0% means no effect; nearly all actives have a fitted effect of over 60% in size
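Step 1: seed 2,000 HEK293T ELG1-luciferase cells per well. Step 2: add compound or DMSO, incubate 16 hr at 37 °C. Step 3: ONE-Glo, 30 min at room temperature, read luminescence.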
Active calls of the source: *; ? = inconclusive; nt = not tested or not shown; [ ] = dose if it differs, or a comment. Calls follow the shape of the dose curve; as a rule, active = well fitted curve in the direction sought with a large enough effect; inconclusive = small, poorly fitted or top-dose-only effect, or another doubt; inactive = no such curve, though single readings can be large; an effect the other way counts as inactive or inconclusive. Potency is read from the fitted curve at half-maximal effect.

SMILES | SMN2 splice enh | Rab9 prom act | NPC1 prom act | Luc counter | FLuc modulator | ELG1 genotoxic
O=C(CSc1nnc(-c2cccs2)o1)c1cccs1 | -2% | 2.8µM* | 1.6µM* | -5% | 9.5µM* | ?
Cc1ccc(NC(=O)CCc2c(C)nn(-c3ccc(N4CCOCC4)nn3)c2C)cc1 | nt | 25% | 6% | nt | ? | 11%
CN(C)CCNS(=O)(=O)N(C)C | 3%[9.22 µM] | nt | nt | -4%[7.66 µM] | nt | nt
CC(C)c1ccc(CC(C)C2C3=C(CCCC3=O)OC3=C2C(=O)CCC3)cc1 (stereo not given) | -24% | 12% | 4% | 0% | 1% | -3%
CCc1nn(C(CC)C(=O)NCc2ccc(OC)c(OC)c2)c(=O)c2cc3oc(C)cc3n12 (stereo not given) | -8% | nt | nt | nt | 0% | nt
Cn1c(N)c(C(=O)CSc2n[nH]c(N)n2)c(=O)n(C)c1=O | nt | -4% | -3% | nt | 0% | 0%
CCCN=C(C)c1c(-c2ccccc2)[nH]n(-c2nc3ccccc3s2)c1=O | -34% | 26% | ? | 20% | ? | -12%
COc1ccc(Cc2nc(C(=O)Nc3ccc(Cl)cc3)cs2)cc1 | -75% | 0% | -4% | -4% | ? | ?
CCc1ccc(-c2cc(C(=O)N/N=C/c3c[nH]c4ccccc34)[nH]n2)cc1 | 27% | -1% | -10% | 3% | 4.3µM* | -7%
CCS(=O)(=O)N1CCN(c2ccccc2F)CC1 | 0% | -8% | -3% | 2% | -2% | 3%
CC1Cc2cc(S(=O)(=O)CCC(=O)NCc3ccco3)ccc2N1C(=O)C1CC1 (stereo not given) | nt | 0% | -2% | nt | -2% | -1%
Cc1cc(C(=O)Nc2sc3c(c2C#N)CCCC3)no1 | 6.3µM* | 1.6µM* | 3.2µM* | -1% | 2.4µM* | ?
COc1ccccc1-c1nc2cc(NC(=O)c3ccccc3Cl)ccc2o1 | 11% | nt | nt | nt | 5.4µM* | nt
COc1cccc([C@@H]2Oc3ccc(Br)cc3C[C@H]2OC(=O)Nc2ccc(C)c(Br)c2)c1 | -1% | nt | nt | -1% | nt | nt
CCOc1ccccc1OCCCC(=O)Nc1nc2ccccc2[nH]1 | -4% | 5% | 8% | 3% | -1% | 6%
Cc1cc(C)cc(OC(C)C(=O)Nc2nonc2-c2ccc(Br)cc2)c1 (stereo not given) | nt | nt | nt | nt | 1% | nt
Cc1ccc(C2=NN=C(NC(=O)C(F)(F)F)SC2)cc1 | nt | 0.79µM* | 1.4µM* | 0% | 17µM* | ?
Cc1nn(C)c2nc(NNC(=O)Nc3cc(Cl)nc(Cl)c3)cc(C(C)C)c12 | nt | nt | nt | 4%[39.9 µM] | nt | nt
COCCNc1nnc(SC(C)C(=O)Nc2ccc(-c3nc4ccc(C)cc4s3)cc2)s1 (stereo not given) | nt | 0.28µM* | 1.6µM* | nt | 3µM* | ?
O=c1[nH]c(/C=C/c2ccccc2Cl)nc2ccccc12 | nt | 0.4µM* | ? | nt | 0.85µM* | 2.1µM*
Cc1ccc(-n2cc(C(=O)c3ccc(F)cc3)nn2)cc1Cl | 7.1µM* | 0.5µM* | 0.5µM* | -5% | 0.24µM* | ?
Cc1ccc(SCC(=O)N2CCN(S(=O)(=O)c3cccs3)CC2)cc1 | nt | nt | nt | nt | nt | -2%
CCCc1ccc(OCc2ccc(C(=O)O)o2)c(OC)c1 | 2.5µM* | 0.32µM* | 0.45µM* | 5% | 4.8µM* | ?
O=C(Nc1cccnc1)c1cccc(-c2cc3ccccc3oc2=O)c1 | 20% | -4%[1.84 µM] | 18% | -6% | ? | 12%
CCN(CC)c1ccc(/C=N/NC(=O)c2ccc(O)cc2)cc1 | 3% | nt | nt | -8% | nt | nt
SMILES | SMN2 splice enh | Rab9 prom act | NPC1 prom act | Luc counter | FLuc modulator | ELG1 genotoxic
O=C(Nc1ccc(C(=O)N2CCCC2)cc1)c1ccc2c(c1)OCO2 | 16% | ? | ? | 13µM* | 15µM* | ?
Fc1ccc(-n2ncc3c(Nc4ccc5c(c4)OCCO5)ncnc32)cc1 | nt | nt | nt | nt | 17µM* | nt
CC1(C)CC(=O)c2c(O)cc(OCC(=O)N3CCN(c4ccc(F)cc4)CC3)cc2O1 | nt | 4% | -3% | nt | 21µM* | -13%
CCCn1nnc(NC(=O)c2ccc(Cl)cc2Cl)n1 | 88% | 3.2µM* | 3.2µM* | -15% | 19µM* | 9.2µM*
COc1cc(NC(=O)c2ccc(C)cc2)c(OC)cc1NC(=O)CN1CCCCC1 | -1% | 21% | 23% | 3% | 19µM* | -5%
Cc1cc(S(=O)(=O)NCc2ccccc2)ccc1OCC(=O)NCc1ccncc1 | nt | 3.2µM* | 2.8µM* | nt | 15µM* | ?
CC(C)OC(=O)c1ccc(NC(=S)NC(=O)c2cncc(Br)c2)cc1 | nt | -5% | -1% | nt | -11% | 0%
CN(CC(=O)Nc1ccccc1Br)C(=O)CCC1CCCC1 | nt | ? | ? | nt | 19µM* | ?
Cc1csc2ncc(C(=O)Nc3ccc4c(c3)OCCO4)c(=O)n12 | 4.5µM* | 2.2µM* | ? | -5% | ? | 2.3µM*
COc1ccc(-n2c(C)cc(C(=O)COC(=O)c3cc(NC(=O)c4cccs4)c(OC)c(OC)c3)c2C)cc1 | -2% | -1% | -7% | 2% | 0% | -5%
COc1cccc(-c2cc(C(=O)O)[nH]n2)c1 | 11% | -7% | -2% | -1% | -19% | 1%
COC(OC)c1ccnc(-c2ccc(OC(=O)c3ccccc3)cc2)n1 | -1% | -2% | 3% | 1% | 17µM* | 12%
Cc1ccc(-n2ncc3c(N4CCCCCC4)ncnc32)cc1C | nt | nt | nt | nt | 0.27µM* | nt
CC(C)c1ccc(-c2noc(SCC(=O)N3CCCCC3)n2)cc1 | nt | nt | nt | nt | 2.4µM* | nt
O=[N+]([O-])c1cc(C(F)(F)F)ccc1NCCOc1ccccc1 | ? | ? | ? | -3% | 13µM* | ?
Oc1ccc(NCc2ccccc2OCc2ccc(Cl)cc2)cc1 | 22µM* | nt | nt | nt | 21µM* | nt
CC(=O)Nc1ccc(S(=O)(=O)NCCSCc2ccc(Cl)cc2Cl)cc1 | -46% | -5% | -5% | 0% | 0% | -8%
CC(=O)Nc1ccc(OCc2ccc3c(c2)OCO3)cc1 | nt | 1.6µM* | 0.63µM* | nt | 17µM* | ?
O=C1c2oc3ccccc3c(=O)c2C(c2ccc(O)cc2)N1Cc1ccc2c(c1)OCO2 (stereo not given) | nt | nt | nt | nt | 3% | nt

Compound activity (PubChem)
